Laboratory results: PubChem BioAssay (NCI)
About 83,000 compounds went through this panel and 20% of them were active in at least one assay; those are over-represented in the sample as a whole.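 For each line, cells grew in 96-well plates with the test compound present at a single concentration for 48 hours.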 Values without a mark were called inactive. The source made the active and inactive calls. The calls were made as follows: active = growth percent below 10; inactive = the rest.

Legend:
Experiment in all cases: NCI-60 one-dose screen, 48 h (100 = growth as untreated, 0 = no growth, -100 = all killed)
Conditions in all cases: 10 µM unless noted
SR leukemia = test system: SR leukemia
RPMI-8226 leukemia = test system: RPMI-8226 leukemia
OVCAR-8 ovarian = test system: OVCAR-8 ovarian
OVCAR-5 ovarian = test system: OVCAR-5 ovarian
OVCAR-4 ovarian = test system: OVCAR-4 ovarian
SK-OV-3 ovarian = test system: SK-OV-3 ovarian
IGROV1 ovarian = test system: IGROV1 ovarian
OVCAR-3 ovarian = test system: OVCAR-3 ovarian
HS 578T breast = test system: HS 578T breast
NCI/ADR-RES ovarian = test system: NCI/ADR-RES ovarian

Compound | growth (SR leukemia) | growth (RPMI-8226 leukemia) | growth (OVCAR-8 ovarian) | growth (OVCAR-5 ovarian) | growth (OVCAR-4 ovarian) | growth (SK-OV-3 ovarian) | growth (IGROV1 ovarian) | growth (OVCAR-3 ovarian) | growth (HS 578T breast) | growth (NCI/ADR-RES ovarian)
Brc1cccc(/C=N/Nc2nc(N/N=C/c3cccc(Br)c3)nc(N3CCOCC3)n2)c1 | 7.93% (active) | 34.2% | 37.4% | 72.4% | 54.2% | 92.9% | 42.8% | 42.4% | 66.2% | 41.8%
C=C(C)C(=O)O[C@H]1C[C@@]2(C)OC(=CC2=O)/C(CO)=C\[C@H]2OC(=O)C(=C)[C@H]12 | -38.5% (active) | -25.6% (active) | 8.5% (active) | -56.5% (active) | 17.4% | 81.6% | -36% (active) | -93.6% (active) | 17.2% | 11.6%
C=C(C)C(=O)O[C@H]1C[C@@]2(C)OC(=CC2=O)/C(C)=C\[C@H]2OC(=O)C(=C)[C@H]12 | -19.6% (active) | -15.3% (active) | 4.8% (active) | -56.4% (active) | 36.1% | 77% | 7.34% (active) | -72.1% (active) | 21.9% | 15.7%
CNC(=O)c1cc(N2CCc3cc(NC(=O)Nc4ccc(Cl)c(Cl)c4)ccc32)ccn1 | 64.4% | 57.1% | 90% | 96.8% | 86.4% | 88.8% | 94% | 105% | 62% | 93%
O=C(CSc1ccc(-c2nc3ccccc3[nH]2)cn1)N1CCN(c2ccccc2F)CC1 | 52.5% | 50.2% | 37.4% | 107% | 24.2% | 95.4% | 80.7% | 50.7% | 89.4% | 29%
COc1ccc(N)cc1C(=O)Nc1cccc(-c2cc(=O)c3c(OC)c(OC)c(OC)cc3o2)c1 | 40.9% | 35.4% | 56.4% | 94.8% | 81.5% | 119% | 51.3% | 65.5% | 58.3% | 60.7%
COc1cc(/C=N/n2cnc3oc(-c4ccccc4)cc3c2=N)cc(CN2CCN(C)CC2)c1O | 35.2% | 95.8% | 93.9% | 105% | 97.7% | 91.3% | 61.7% | 110% | 68% | 
O=C(NNc1nc2cc(F)ccc2n2cncc12)c1cnccn1 | 17% | 25.4% | 21% | 50% | 31.1% | 28.4% | 27.6% | 28.2% | 71.8% | 12.2%
COc1ccccc1/C=C/C(=O)c1nnn(-c2ccc(C(=O)O)cc2)c1C | 67% | 90.4% | 91.6% | 113% | 101% | 106% | 90.4% | 89.2% | 106% | 93.5%
CC(=O)NC(C)(C)C(=O)N1CCC[C@H]1C(=O)NC(C)(C)C(=O)N[C@@H](C)C(=O)NC(C)(C)C(=O)N[C@@H](C)C(=O)N[C@@H](CCC(N)=O)C(=O)NC(C)(C)C(=O)N[C@H](C(=O)NC(C)(C)C(=O)NCC(=O)N[C@@H](CC(C)C)C(=O)NC(C)(C)C(=O)N1CCC[C@H]1C(=O)N[C@H](C(=O)NC(C)(C)C(=O)NC(C)(C)C(=O)N[C@@H](CCC(N)=O)C(=O)N[C@@H](CCC(N)=O)C(=O)N[C@H](CO)Cc1ccccc1)C(C)C)C(C)C | 83.9% [4.25 µM] | 1.4% [4.25 µM] (active) | 71.8% [4.25 µM] | 108% [4.25 µM] | 42.7% [4.25 µM] | 74% [4.25 µM] | 76.9% [4.25 µM] | 59.2% [4.25 µM] | 82.8% [4.25 µM] | 99.5% [4.25 µM]
O=C(NCCCNc1cc(-c2cn(-c3ccccc3)nc2-c2cccc(O)c2)ccn1)Nc1cccc(C(F)(F)F)c1 | 30.2% | 4.35% (active) | 56.1% | 56% | 38.9% | 57.5% | 44.2% | 49.6% | 7.27% (active) | 48.1%
Oc1ccccc1/C=N/Nc1nc(N/N=C/c2ccccc2O)nc(N2CCOCC2)n1 | 16% | 53.6% | 12.7% | 37% | -11.7% (active) | 11.9% | 37% | 33.6% | 47% | 
O=C(Nc1cc(Cl)cc(Cl)c1)Nc1nc2ccc([N+](=O)[O-])cc2s1 | -0.61% (active) | -23.8% (active) | 8.77% (active) | 24% | 10% | -2.86% (active) | 21.1% | 13.8% | -6.91% (active) | 
N#C/C(=C\c1ccc(Cl)cc1Cl)C(N)=O | 80.5% | 111% | 106% | 99.7% | 107% | 107% | 102% | 109% | 99% | 107%
COc1cc2cc(Oc3ccc(NC(=O)Nc4cc(C(F)(F)F)cc(C(F)(F)F)c4)cc3)c(C)nc2cc1OCCN(C)C | 121% | 113% | 113% | 109% | 104% | 113% | 104% | 120% | 101% | 
O=C1CC2(CCOCC2)Oc2ncccc21 | 15% | 5.53% (active) | 90.9% | 52.6% | 102% | 120% | 8.85% (active) | -54.4% (active) | 95.2% | 104%
NS(=O)(=O)c1ccc(Nc2nc(N/N=C/c3ccc(C(F)(F)F)cc3)nc(Nc3ccccc3)n2)cc1 | 7.13% (active) | -5.16% (active) | 33% | 67.5% | 40.9% | 55.5% | 31.2% | 11.7% | 8.82% (active) | 87.4%
COc1ccc(/C=N/Nc2nc(N/N=C/c3ccc(OC)cc3O)nc(N3CCOCC3)n2)c(O)c1 | 27.4% | 41.7% | 69.1% | 68.1% | 63.1% | 89.1% | 51.1% | 19.1% | 77.7% | 23.1%
O=C(CCCCCCN1CC(=O)N2[C@@H](c3cccc(Br)c3)c3[nH]c4ccccc4c3C[C@H]2C1=O)NO | 37.4% | 13.4% | 24.9% | 29% | 48.9% | 13.9% | 2.39% (active) | 6.19% (active) | 61.4% | 91.9%
Nc1c(C(=O)c2ccccc2)sc2nc(-c3cnccn3)cc(-c3cccs3)c12 | 105% | 108% | 103% | 103% | 106% | 103% | 97.4% | 108% | 98.8% | 
C/C(=N/Nc1nc(N/N=C(/C)c2ccc([N+](=O)[O-])cc2)nc(N2CCOCC2)n1)c1ccc([N+](=O)[O-])cc1 | 113% | 64.7% | 63.6% | 95.5% | 77.6% | 113% | 93.8% | 88.4% | 78.7% | 68.7%
CC(C)N=C(N/C(N)=N/c1nc2ccccc2s1)NC(C)C | 49.5% | 42.7% | 67.2% | 60.8% | 93.6% | 83.4% | 39.6% | 104% | 75.9% | 63.7%
Cc1ccc(NC(=O)c2ccc(CN3CCN(C)CC3)c(C(F)(F)F)c2)cc1Oc1ccc(-c2[nH]nc3ncnc(N)c23)cc1 | 2.87% (active) | 18.1% | 94.5% | 95.3% | 90.7% | 97% | 82.7% | 113% | 72.8% | 52%
CCN(CC)c1ccc2cc(C(=O)NCCOCCOCCOCCn3cc(CCC(=O)Nc4ccc(C(=O)c5ccc(NC(=O)OC(C)(C)C)cc5)cc4)nn3)c(=O)oc2c1 | 44% | 16.2% | 17.4% | 99.8% | 33.5% | 98.3% | 41.1% | 44.6% | 83.7% | 
CS(=O)(=O)c1ccc(-c2nn(-c3ccccc3)cc2/C=C/C(=O)c2ccc(Br)cc2)cc1 | 59.6% | 32.8% | 93.6% | 101% | 90.6% | 107% | 95% | 70.3% | 117% | 85.2%
NS(=O)(=O)c1ccc(-n2cc(CC=O)nn2)cc1 | 101% | 109% | 106% | 104% | 101% | 112% | 102% | 109% | 104% | 104%
